Hits are enriched below; roughly 12% of the tested compounds scored in any of these assays.
Shiga inhibitor: A qHTS for Small Molecule Inhibitors of Shiga Toxin. Vero cells, Shiga toxin protein synthesis inhibition reporter. inhibition, % at 38.7 µM. 290,000 compounds, 9.2% hits. AID 2315, 2010; in the data active = inhibition mostly above about 28%, no sharp cut-off; inactive = mostly below about 43%; also: 0% is about no effect
LASV entry inh: qHTS for Inhibitors of binding or entry into cells for Lassa Virus; AID 540256, 2011; 300,000 compounds, 1.2% hits; Lassa virus pseudotype entry inhibition, cell reporter; Potency, µM (titrated, usually from 37.9 µM), inactives show top-dose activity change, negative = inhibition, most hits filed as inhibitors; calls by dose curve; tested in HEK293 cells; also: potency is read from the fitted curve at half-maximal effect; % is scaled to controls: 0 for no effect and ±100 for the full control effect; nearly all actives have a fitted effect of over 50% in size
Marburg entry inh: qHTS for inhibitors of binding or entry into cells for Marburg Virus; Marburg virus pseudotyped entry inhibition, cell reporter; Potency, µM (titrated, usually from 37.8 µM), for the others: at the top dose activity change, negative = inhibition, usual class: inhibitors; 300,000 compounds, 1.8% hits; AID 540276, 2011; calls by dose curve; tested in HEK293 cells; also: potency is read from the fitted curve at half-maximal effect; % is scaled to controls: 0 for no effect and ±100 for the full control effect
CHX counter: Cycloheximide Counterscreen for Small Molecule Inhibitors of Shiga Toxin; cell reporter, cycloheximide protein synthesis inhibition counterscreen; max response, %; 300,000 compounds, 12% hits; in the data active = max response mostly above about 13%, no sharp cut-off; inactive = mostly below about 14%; also: read at 38.3 µM for the half of the compounds with a filed dose; 0% is about no effect
An asterisk follows results filed as active; ? = inconclusive; nt = no result shown; + = active, no number; [ ] = remark or other dose.

SMILES | Shiga inhibitor | LASV entry inh | Marburg entry inh | CHX counter
Cc1ccc(-c2nn(Cc3ccccc3)cc2C=O)cc1 | 55* | ? | ? | 85*
COc1ccccc1CNC(=O)Cc1c[nH]c2ccccc12 | 25 | -20% | 7%[46.1 µM] | -3
COc1cc(/C=N/Nc2nncn2/N=C/c2ccc(O)c(OC)c2)ccc1O | 48* | 4%[46.1 µM] | ? | 13*
Cc1ccc(CCNC(=O)c2c[nH]c3ccc(S(=O)(=O)Nc4cccc(C(F)(F)F)c4)cc3c2=O)cc1 | nt | -34%[46.1 µM] | nt | nt
CCCCN=C[C@]12CCC(O)CC1(O)CCC1[C@@H]2CC[C@]2(C)[C@H](C3C=CC(=O)O3)CCC12O (stereo partly drawn) | -11 | ? | 3.5µM* | -7
O=C(Nc1ccc2c(c1)OCCO2)c1ccc(Br)c(S(=O)(=O)N2CCOCC2)c1 | 52* | ? | ? | 32*
COc1ccccc1-n1c(SCC(=O)NC2CCS(=O)(=O)C2)nc2cc([N+](=O)[O-])ccc21 (stereo not drawn) | -5 | 2% | 4% | -3
Cc1ccc(C)c(OCC(=O)Nc2ccc3c(c2)OCO3)c1C | 10 | ? | ? | 7
Cc1c(Cl)cccc1NC(=O)c1ccc2c(c1)CCCN2S(C)(=O)=O | nt | 22%[46.1 µM] | 22%[46.1 µM] | nt
CSc1ccccc1OCc1cc(C(=O)NCCCc2ccccc2)no1 | 33 | -1% | 23% | 6
O=C1CCC(/C=C/c2ccccc2)=NN1 | 17 | -11% | -1%[46.1 µM] | 17*
O=C(O)c1ccc(-c2ccccc2)[nH]c1=O | 3 | nt | nt | -1
COC(=O)C(O)(NC(=O)c1ccncc1)C(F)(F)F (stereo not drawn) | -8 | nt | nt | -4
Cc1ccc2c(c1)c1c(c(=O)n(-c3ccccc3C)c(=O)n1CC(=O)NCC1CCCO1)n2C (stereo not drawn) | 1 | 11%[46.1 µM] | nt | -1
COc1ccccc1/C=C/C=N/n1c(-c2cc(C)[nH]n2)n[nH]c1=S | -8 | ? | ? | 0
CC(=O)Oc1ccc(/C=N/NS(=O)(=O)c2ccccc2)cc1 | 10 | -9%[46.1 µM] | ? | -1
COC(=O)N/N=C(\C)c1ccc(-n2ccnc2)cc1 | 18 | 12% | ? | 13
CCCNC(=O)c1ccccc1NC(=O)c1ccc(CSc2ccccc2)cc1 | 26* | ? | ? | 17*
CC(CCN1CCCc2nc(C)c(C)cc21)=NO[C@H](C)CN1CCCc2nc(C)c(C)cc21 | nt | nt | -41%[14.2 µM] | nt
Cc1cc(=O)[nH]c(SC(C)C(=O)Nc2cccc3ccccc23)n1 (stereo not drawn) | 13 | 18%[46.1 µM] | 3%[46.1 µM] | -1
Cc1ccccc1C(=O)N1CCN(c2ccc(NC(=O)c3ccc4c(c3)OCCO4)cc2)CC1 | -4 | ? | 5µM* | -1
C/C(=C\c1ccccc1)C(=O)Nc1nccs1 | 152* | 12% | ? | 49*
O=C(NCc1ccccc1)c1nc(S(=O)(=O)Cc2ccccc2)ncc1Cl | 48 | ? | -7%[46.1 µM] | 27*
CCN(C(=O)COC(=O)/C=C/c1c(C)nn(-c2ccccc2)c1C)c1c(N)n(Cc2ccccc2)c(=O)[nH]c1=O | nt | ? | 2% | nt
CC1CC(C)CN(C(=S)Nc2ccc(SC(F)F)cc2)C1 (stereo not drawn) | -11 | 1% | -1% | -3
SMILES | Shiga inhibitor | LASV entry inh | Marburg entry inh | CHX counter
Cc1ccc(OCCCn2c(CO)nc3ccccc32)cc1 | 67* | -27% | -33% | 18*
Fc1ccc(C2CCCN2Cc2nc(Cc3ccccc3F)no2)cc1 (stereo not drawn) | 19 | nt | nt | 13*
Cc1cccc(C(=O)Nc2ccc(C(=O)OCc3cc(=O)n4nc(C5CC5)sc4n3)cc2)c1 | nt | 3.2µM* | nt | nt
O=S(=O)(Nc1ccc2oc(-c3ccccc3)nc2c1)c1ccccc1 | 51 | -13% | 23% | 31*
CCN(CC)S(=O)(=O)c1ccc(C)c(NC(=S)N2CCN(c3ccccn3)CC2)c1 | 1 | 10µM* | ? | -2
O=C(N/N=C/c1sc(=O)[nH]c1-[n+]1ccc2ccccc2c1)c1ccccc1[O-] | 48* | nt | nt | 27*
C/C(=N\NC(=O)c1ccc(N/N=C(\C)c2ccncc2)cc1)c1ccncc1 | -13 | -3%[46.1 µM] | 1µM* | 8
O=C(Nc1ccccc1)Nc1cccc(Cl)c1Cl | + | ? | ? | 37*
CCc1ccc(-c2nc3cc(NC(=O)c4ccc(C)c(C)c4)ccc3o2)cc1 | nt | 0%[46.1 µM] | 13%[46.1 µM] | nt
Cc1c(C(=O)N2CCC(C)CC2)c(S(=O)(=O)Nc2ccc(OC(F)(F)F)cc2)c(C)n1C | nt | -23%[46.1 µM] | nt | nt
O=C(CSc1nc2ccccc2[nH]1)Nc1c(F)c(F)c(F)c(F)c1F | 1 | nt | nt | 11
O=c1c2ccccc2nc(-c2ccco2)n1Cc1ccccc1 | 130* | 0% | 18% | 57*
CCC(=O)Nc1ccc(Cl)c(NC(=S)NC(=O)c2ccco2)c1 | -4 | 4% | 32% | 19
Cc1ccc(-c2noc(CNC(=O)c3ccc(C)c(Cl)c3)n2)cc1 | nt | -7%[46.1 µM] | ? | nt
CCSc1nc2ccccc2n1CCOc1ccccc1 | 48* | -11% | 6%[46.1 µM] | 21*
C/C(=N\NC(=O)c1cc(C)oc1C)c1ccc2c(c1)OCO2 | 122* | -11% | -1%[46.1 µM] | 48*
